# Measurements reported in the supplement of paper PMC10037445.
# The full ranking holds about 2,900 compounds; the median of “NF-kB SEAP reporter activity, fold change vs agonist alone” is about 0.99, and the highest 2% start at about 2.6. The sample holds the highest values, similar compounds and a random draw of the others, so the mix is not that of the screen.
# Tests used:
# [1] = test system: RAW-Dual; assay: NF-kB SEAP reporter activity, fold change vs agonist alone; cytotoxicity flag (confluency mask): not cytotoxic; higher = enhanced NF-kB activity
# Method in brief: (§1)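 Library stock was pin-tooled at 50 nL into 384-well plates of RAW-Dual macrophages (50,000 cells/well, DMEM), followed 1 h later by a PRR agonist, and the cells were kept at 37 °C, 5% CO2. Supernatant collected after 20 hours was read for IRF by QuantiLuc luminescence and for NF-κB by QuantiBlue absorbance at 620 nm. Reporter activity is fold change over agonist-alone wells, and a well counted as cytotoxic when its IncuCyte confluency was below 70% of agonist controls in both mask sets.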
# [2] = test system: RAW-Dual; assay: NF-kB SEAP reporter activity, fold change vs agonist alone; higher = enhanced NF-kB activity; conditions: library stock concentration (final ~1000-fold dilution): 10 mM
# Method in brief: as §1
# [3] = test system: RAW-Dual; assay: NF-kB SEAP reporter activity, fold change vs agonist alone; cytotoxicity flag (confluency mask): cytotoxic (confluency <70% of control); higher = enhanced NF-kB activity
# Method in brief: as §1
# [4] = agonist: ODN 1826 (TLR9) 0.5 ug/mL
# [5] = agonist: Pam2CSK4 (TLR2/6) 0.1 ug/mL
# [6] = agonist: Pam3CSK4 (TLR2/1) 0.1 ug/mL
# [7] = cytotoxicity flag (confluency mask): not cytotoxic, agonist: Imiquimod (TLR7) […]
# [8] = cytotoxicity flag (confluency mask): not cytotoxic, agonist: MPLA (TLR4) […]
# [9] = cytotoxicity flag (confluency mask): cytotoxic (confluency <70% of control), agonist: Imiquimod (TLR7) […]
# [10] = cytotoxicity flag (confluency mask): cytotoxic (confluency <70% of control), agonist: MPLA (TLR4) […]
compound,measurement,setting,value
[O-][n+]1cccc(-c2nc3c(Cl)cccc3cc2C(Nc2ncnc3cccnc23)C(F)(F)F)c1 (stereo not given) (library stock concentration (final ~1000-fold dilution): 10 mM),NF-kB SEAP reporter activity,[1]; agonist: LPS (TLR4) 0.1 ug/mL,2.33
same,NF-kB SEAP reporter activity,[1]; [4],1.3
same,NF-kB SEAP reporter activity,[1]; [5],0.992
same,NF-kB SEAP reporter activity,[1]; [6],1.38
[O-][n+]1cccc(-c2nc3c(Cl)cccc3cc2C(Nc2ncnc3cccnc23)C(F)(F)F)c1 (stereo not given),NF-kB SEAP reporter activity,[2]; [7],0.648
same,NF-kB SEAP reporter activity,[2]; [8],1.56
CC(C)=CC(C)C[C@](C)(O[C@@H]1O[C@H](CO)[C@@H](O)[C@H](O)[C@H]1O)[C@H]1CC[C@]2(C)C3CCC4C(C)(C)C(O[C@@H]5O[C@H](CO)[C@@H](O)[C@H](O)[C@H]5O[C@@H]5O[C@H](CO)[C@@H](O)[C@H](O)[C@H]5O)CC[C@]4(C)C3C[C@H](O)[C@@H]12 (stereo not given in full) (library stock concentration (final ~1000-fold dilution): 10 mM),NF-kB SEAP reporter activity,[1]; agonist: LPS (TLR4) 0.1 ug/mL,1.18
same,NF-kB SEAP reporter activity,[1]; [4],1.06
same,NF-kB SEAP reporter activity,[1]; [5],1.04
same,NF-kB SEAP reporter activity,[1]; [6],1.04
CC(C)=CC(C)C[C@](C)(O[C@@H]1O[C@H](CO)[C@@H](O)[C@H](O)[C@H]1O)[C@H]1CC[C@]2(C)C3CCC4C(C)(C)C(O[C@@H]5O[C@H](CO)[C@@H](O)[C@H](O)[C@H]5O[C@@H]5O[C@H](CO)[C@@H](O)[C@H](O)[C@H]5O)CC[C@]4(C)C3C[C@H](O)[C@@H]12 (stereo not given in full),NF-kB SEAP reporter activity,[2]; [7],0.936
same,NF-kB SEAP reporter activity,[2]; [8],1.05
COc1cc(CCC(=O)CC(O)CCc2ccc(O)c(OC)c2)ccc1O (stereo not given) (library stock concentration (final ~1000-fold dilution): 10 mM),NF-kB SEAP reporter activity,[1]; agonist: LPS (TLR4) 0.1 ug/mL,1.4
same,NF-kB SEAP reporter activity,[1]; [4],1.07
same,NF-kB SEAP reporter activity,[1]; [5],0.979
same,NF-kB SEAP reporter activity,[1]; [6],1.25
COc1cc(CCC(=O)CC(O)CCc2ccc(O)c(OC)c2)ccc1O (stereo not given),NF-kB SEAP reporter activity,[2]; [7],1.04
same,NF-kB SEAP reporter activity,[2]; [8],1.1
COC(=O)C1=C(C)NC(C)=C(C(=O)OC2CCCN(Cc3ccccc3)C2)C1c1cccc([N+](=O)[O-])c1.Cl (stereo not given) (library stock concentration (final ~1000-fold dilution): 10 mM),NF-kB SEAP reporter activity,[1]; agonist: LPS (TLR4) 0.1 ug/mL,1.22
same,NF-kB SEAP reporter activity,[1]; [4],0.381
same,NF-kB SEAP reporter activity,[1]; [5],0.365
same,NF-kB SEAP reporter activity,[1]; [6],0.368
COC(=O)C1=C(C)NC(C)=C(C(=O)OC2CCCN(Cc3ccccc3)C2)C1c1cccc([N+](=O)[O-])c1.Cl (stereo not given),NF-kB SEAP reporter activity,[2]; [7],0.718
same,NF-kB SEAP reporter activity,[2]; [8],0.978
CN(C)CCOc1ccc(-c2nc(-c3ccncc3)c(-c3ccc4c(c3)CC/C4=N\O)[nH]2)cc1,NF-kB SEAP reporter activity,[2]; [7],0.946
same,NF-kB SEAP reporter activity,[2]; [8],1.02
OCCn1cc(-c2ccc3c(c2)CC/C3=N\O)c(-c2ccncc2)n1,NF-kB SEAP reporter activity,[2]; [7],1.65
same,NF-kB SEAP reporter activity,[2]; [8],1.57
CN(C)CCOc1ccc(-c2nc(-c3ccncc3)c(-c3ccc4c(c3)CC/C4=N\O)[nH]2)cc1 (library stock concentration (final ~1000-fold dilution): 10 mM),NF-kB SEAP reporter activity,[1]; agonist: LPS (TLR4) 0.1 ug/mL,5
same,NF-kB SEAP reporter activity,[1]; [4],0.964
same,NF-kB SEAP reporter activity,[1]; [5],1.49
same,NF-kB SEAP reporter activity,[1]; [6],0.882
O=C(NO)c1ccc(CC(=O)N(CCO)c2ccccc2)cc1 (library stock concentration (final ~1000-fold dilution): 10 mM),NF-kB SEAP reporter activity,[1]; agonist: LPS (TLR4) 0.1 ug/mL,1.94
same,NF-kB SEAP reporter activity,[1]; [4],1.74
same,NF-kB SEAP reporter activity,[1]; [5],0.801
same,NF-kB SEAP reporter activity,[1]; [6],1.21
COc1cc(C(=O)N(CCCc2ccccc2)Cc2ccc(CC(=O)O)cc2)cc(OC)c1C,NF-kB SEAP reporter activity,[2]; [7],1.1
same,NF-kB SEAP reporter activity,[2]; [8],1.11
CS(=O)(=O)c1ccc(Oc2cc(F)cc(C#N)c2)c2c1C(O)C(F)(F)C2 (stereo not given) (library stock concentration (final ~1000-fold dilution): 10 mM),NF-kB SEAP reporter activity,[1]; agonist: LPS (TLR4) 0.1 ug/mL,1.07
same,NF-kB SEAP reporter activity,[1]; [4],1.35
same,NF-kB SEAP reporter activity,[1]; [5],1.01
same,NF-kB SEAP reporter activity,[1]; [6],1.2
COc1ccccc1N1CCN(CC(O)COc2cccc3ccccc23)CC1.Cl.Cl (stereo not given),NF-kB SEAP reporter activity,[2]; [7],1.01
same,NF-kB SEAP reporter activity,[2]; [8],0.766
COc1ccccc1N1CCN(CC(O)COc2cccc3ccccc23)CC1.Cl.Cl (stereo not given) (library stock concentration (final ~1000-fold dilution): 10 mM),NF-kB SEAP reporter activity,[1]; agonist: LPS (TLR4) 0.1 ug/mL,0.815
same,NF-kB SEAP reporter activity,[1]; [4],0.929
same,NF-kB SEAP reporter activity,[1]; [5],0.819
same,NF-kB SEAP reporter activity,[1]; [6],0.805
CCCCN(Cc1ccc(C(=O)NO)cc1)C(=O)Nc1ccccc1,NF-kB SEAP reporter activity,[2]; [7],1.52
same,NF-kB SEAP reporter activity,[2]; [8],2.9
OCCn1cc(-c2ccc3c(c2)CC/C3=N\O)c(-c2ccncc2)n1 (library stock concentration (final ~1000-fold dilution): 10 mM),NF-kB SEAP reporter activity,[1]; agonist: LPS (TLR4) 0.1 ug/mL,2.47
same,NF-kB SEAP reporter activity,[1]; [4],1.5
same,NF-kB SEAP reporter activity,[1]; [5],1.34
same,NF-kB SEAP reporter activity,[1]; [6],2.22
COc1ccc(CCNCC(O)COc2cccc(C)c2)cc1OC.Cl (stereo not given) (library stock concentration (final ~1000-fold dilution): 10 mM),NF-kB SEAP reporter activity,[1]; agonist: LPS (TLR4) 0.1 ug/mL,1.02
same,NF-kB SEAP reporter activity,[1]; [4],0.846
same,NF-kB SEAP reporter activity,[1]; [5],0.999
same,NF-kB SEAP reporter activity,[1]; [6],1.08
COc1ccc(CCNCC(O)COc2cccc(C)c2)cc1OC.Cl (stereo not given),NF-kB SEAP reporter activity,[2]; [8],1.06
CCCCN(Cc1ccc(C(=O)NO)cc1)C(=O)Nc1ccccc1 (library stock concentration (final ~1000-fold dilution): 10 mM),NF-kB SEAP reporter activity,[1]; agonist: LPS (TLR4) 0.1 ug/mL,6.63
same,NF-kB SEAP reporter activity,[1]; [4],2.5
same,NF-kB SEAP reporter activity,[1]; [5],1.18
same,NF-kB SEAP reporter activity,[1]; [6],1.73
COc1cc(C(=O)N(CCCc2ccccc2)Cc2ccc(CC(=O)O)cc2)cc(OC)c1C (library stock concentration (final ~1000-fold dilution): 10 mM),NF-kB SEAP reporter activity,[1]; agonist: LPS (TLR4) 0.1 ug/mL,1.19
same,NF-kB SEAP reporter activity,[1]; [4],0.976
same,NF-kB SEAP reporter activity,[1]; [5],0.823
same,NF-kB SEAP reporter activity,[1]; [6],0.908
CS(=O)(=O)c1ccc(Oc2cc(F)cc(C#N)c2)c2c1C(O)C(F)(F)C2 (stereo not given),NF-kB SEAP reporter activity,[2]; [7],1.03
same,NF-kB SEAP reporter activity,[2]; [8],1.16
O=C(NO)c1ccc(CC(=O)N(CCO)c2ccccc2)cc1,NF-kB SEAP reporter activity,[2]; [7],1.15
same,NF-kB SEAP reporter activity,[2]; [8],1.79
CC(C)CNc1ccnc(NCc2csc(-c3ccccc3)n2)n1.Cl,NF-kB SEAP reporter activity,[2]; [9],1.85
same,NF-kB SEAP reporter activity,[2]; [10],1.47
CC(C)CNc1ccnc(NCc2csc(-c3ccccc3)n2)n1.Cl (library stock concentration (final ~1000-fold dilution): 10 mM),NF-kB SEAP reporter activity,[3]; agonist: LPS (TLR4) 0.1 ug/mL,1.62
same,NF-kB SEAP reporter activity,[3]; [4],0.221
same,NF-kB SEAP reporter activity,[3]; [5],0.625
same,NF-kB SEAP reporter activity,[3]; [6],0.446
Nc1ccn(C2OC(CO)C(O)C2(F)F)c(=O)n1 (stereo not given),NF-kB SEAP reporter activity,[2]; [9],2.14
same,NF-kB SEAP reporter activity,[2]; [10],1.35
Nc1ccn(C2OC(CO)C(O)C2(F)F)c(=O)n1 (stereo not given) (library stock concentration (final ~1000-fold dilution): 10 mM),NF-kB SEAP reporter activity,[3]; agonist: LPS (TLR4) 0.1 ug/mL,0.91
same,NF-kB SEAP reporter activity,[3]; [4],1.88
same,NF-kB SEAP reporter activity,[3]; [5],1.18
same,NF-kB SEAP reporter activity,[3]; [6],1.05
CCCCCCOC(=O)c1cc(O)c(=O)c2c(O)c(O)c(OC)cc2c1,NF-kB SEAP reporter activity,[2]; [7],1.2
same,NF-kB SEAP reporter activity,[2]; [8],0.857
CCCCCCOC(=O)c1cc(O)c(=O)c2c(O)c(O)c(OC)cc2c1 (library stock concentration (final ~1000-fold dilution): 10 mM),NF-kB SEAP reporter activity,[1]; agonist: LPS (TLR4) 0.1 ug/mL,0.614
same,NF-kB SEAP reporter activity,[1]; [4],0.459
same,NF-kB SEAP reporter activity,[1]; [5],0.599
same,NF-kB SEAP reporter activity,[1]; [6],0.895
NC(=O)c1cccc2nc(-c3ccc(C4CCCN4)cc3F)[nH]c12 (stereo not given),NF-kB SEAP reporter activity,[2]; [7],1.14
same,NF-kB SEAP reporter activity,[2]; [8],0.748
NC(=O)c1cccc2nc(-c3ccc(C4CCCN4)cc3F)[nH]c12 (stereo not given) (library stock concentration (final ~1000-fold dilution): 10 mM),NF-kB SEAP reporter activity,[1]; agonist: LPS (TLR4) 0.1 ug/mL,0.553
same,NF-kB SEAP reporter activity,[1]; [4],0.198
same,NF-kB SEAP reporter activity,[1]; [5],1.03
same,NF-kB SEAP reporter activity,[1]; [6],1
